NTMT1 inhibitor: inhibitors of human N-terminal methyltransferase NTMT1; Q9BV86; NTMT1 MTase-Glo SAH luminescence, purified enzyme; Potency, µM (top dose mostly 114 µM), without a hit: at the top dose activity change, negative = inhibition, most hits filed as inhibitors; 59,000 tested, 2.5% active; AID 1645870;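 note: potency is the fitted concentration of half-maximal effect; plate controls were DMSO vehicle for no effect and no enzyme for full effect; nearly all actives have a fitted effect of over 65% in size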
Target sequence (Q9BV86 whole entry, looked up): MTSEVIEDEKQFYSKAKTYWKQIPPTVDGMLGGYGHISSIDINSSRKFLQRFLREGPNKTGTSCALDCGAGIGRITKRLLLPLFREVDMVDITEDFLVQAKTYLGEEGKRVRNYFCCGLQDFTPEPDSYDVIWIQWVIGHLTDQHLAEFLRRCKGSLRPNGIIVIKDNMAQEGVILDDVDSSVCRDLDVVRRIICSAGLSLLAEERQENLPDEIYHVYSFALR
PTAP-TSG101 blk: TSG101-PTAP interaction inhibition, HIV-1 budding; Q99816; Fluorescence polarization, FITC-PTAP peptide/Tsg101, 20 min; Potency, µM (doses to about 115 µM), actives largely listed as inhibitors; 44,000 tested, under 10 active; AID 1347069; note: potency is the fitted concentration of half-maximal effect; 0% is about no effect
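Fluorescence polarization: Tsg101 binding domain (10 uM final) in 10 mM HEPES pH 7.5, 0.15 M NaCl, 0.01% Tween 20, 3 mM EDTA, 0.1 mM TCEP; compounds pinned; FITC-PTAP peptide 50 nM final; 20 min, r.t.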
GALK inhibitor: GALK (human) enzyme inhibition; P51570; recombinant GALK, Kinase-Glo ATP luminescence, 1 h; Potency, µM (series often up to 57.5 µM), without a hit: at the highest dose activity, negative = inhibition, most hits filed as inhibitors; 44,000 tested, under 10 active; AID 1347072;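 note: plate controls were full GALK reaction for no effect and reaction lacking GALK for full effect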
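Reactions with and without enzyme served as controls. GALK at 5 nM phosphorylates 100 uM galactose using 35 uM ATP (HEPES pH 8.0, Mg2+) for 1 h at RT, with luminescence read 10 min after adding Kinase-Glo Plus.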
B2AR arrestin ag: beta-arrestin recruitment by human beta2-adrenergic receptor ligands; HTLA Tango cells, beta-arrestin recruitment, luciferase luminescence, 18 h; 44,000 tested, under 10 active; Potency, µM (doses to about 46.1 µM), most hits filed as activators;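 note: potency is the fitted concentration of half-maximal effect; 0% = DMSO and full agonism = EC100 isoproterenol or metaproterenol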
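Tango cells expressing recombinant beta2-AR and beta-arrestin were treated with compounds (up to 46 microM titration) in DMEM with 1% FBS for 18 hr at 37 degrees C. Beta-arrestin recruitment drove tTA-dependent luciferase, read by luminescence; curves were fitted and classed.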
GALC G270D act: raises human GALC G270D mutant activity in cells; P54803; 145M-Twi-hGALC-G270D cells (Twitcher mouse brain line with human GALC G270D), HMU-beta-Gal fluorescence, 48 h; Potency, µM (series often up to 57.5 µM), hits mostly activators; 45,000 tested, 0.1% active; AID 1159614; note: potency is the fitted concentration of half-maximal effect; 0% is about no effect; nearly all actives have a fitted effect of over 65% in size
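Live 145M-Twi cells (Twitcher mouse brain-derived, GALC-null) stably expressing human GALC-G270D, with a wild-type GALC line, were compound-treated. Residual GALC activity was then read as fluorescence from 0.1 mM final HMU-β-gal at pH 5.2; higher signal means activation.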
FH mod: Identification of activators of human fumarate hydratase by quantitative high-throughput screening; 54,000 tested, 0.22% active; AID 1347055, 2019; Fumarate hydratase, mitochondrial (Homo sapiens), P07954; FH coupled MDH/diaphorase resazurin fluorescence, 15 min; Potency, µM (series often up to 79.9 µM), for the others: at the highest dose activity change, negative = inhibition, usual class: inhibitors; note: potency is the fitted concentration of half-maximal effect; % is set by controls: 0 for no effect and ±100 for the full control effect; the screen sought activators but most active calls are inhibition curves; nearly all actives have a fitted effect of over 45% in size
Target sequence (P07954 whole entry, looked up): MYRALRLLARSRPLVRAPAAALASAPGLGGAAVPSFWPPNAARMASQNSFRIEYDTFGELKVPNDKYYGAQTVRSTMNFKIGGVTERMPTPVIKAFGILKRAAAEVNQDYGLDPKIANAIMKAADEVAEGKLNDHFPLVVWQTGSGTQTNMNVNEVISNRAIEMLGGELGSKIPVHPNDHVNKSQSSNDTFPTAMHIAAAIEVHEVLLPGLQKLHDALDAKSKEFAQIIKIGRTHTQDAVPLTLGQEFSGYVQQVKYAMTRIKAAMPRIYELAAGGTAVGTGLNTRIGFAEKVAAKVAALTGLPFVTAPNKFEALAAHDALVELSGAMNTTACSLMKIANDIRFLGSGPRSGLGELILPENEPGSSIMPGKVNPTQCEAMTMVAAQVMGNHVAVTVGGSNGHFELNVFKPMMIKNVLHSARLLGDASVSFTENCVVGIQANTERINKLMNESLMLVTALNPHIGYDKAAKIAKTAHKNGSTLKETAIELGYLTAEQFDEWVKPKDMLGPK
An asterisk follows results filed as active; i = inactive; u = inconclusive; x = not tested or not shown; ! = a repeat was not active; [ ] = another dose, or the depositor's remark. This excerpt belongs to a sample that is enriched for hits. Calls come from the whole dose curve; as a rule, active = well fitted curve in the direction sought with a large enough effect; inconclusive = small, poorly fitted or top-dose-only effect, or another doubt; inactive = no such curve, though single readings can be large; an effect the other way counts as inactive or inconclusive.

SMILES | NTMT1 inhibitor | PTAP-TSG101 blk | GALK inhibitor | B2AR arrestin ag | GALC G270D act | FH mod
C[C@@H](c1nc(-c2ccc(C#N)cc2)cs1)[C@](O)(Cn1cncn1)c1cc(F)ccc1F | 7%[57.5 µM] | x | x | x | x | -1%
Cc1ccc(S(=O)(=O)Nc2cc(-c3ccc(C#N)s3)ccc2C)cc1 | 21% | x | x | x | x | x
COc1cc(-c2nc3sccn3c2Nc2c(C)cccc2C)ccc1O | u | i | -1% | i | i | 16µM*
COc1ccc(CCNC(=O)CCc2c(C)c3cc4c(C)coc4c(C)c3oc2=O)cc1OC | 89µM* | i | 0% | i | i | -6%
CC(=O)c1c(O)cc2cccc3c2c1CC(C)(O)O3 (stereo unspecified) | -6%[57.5 µM] | x | x | x | x | -4%
CCOC(=O)N1CCC(NC(=O)c2cnn(-c3cccc(Cl)c3C)c2C2CCN(C(=O)OC(C)(C)C)CC2)CC1 | 6% | i | 0% | i | i | -15%
Cc1cc(N2CCN(c3cccc(C)c3C)CC2)n2cnnc2n1 | 89µM* | i | 0% | i | i | -12%
O=C(Nc1cccnc1)c1cccs1 | -6% | x | x | x | x | x
CC[C@H](C)[C@@H]([C@@H](CC(=O)N1CCC[C@H]1[C@H](OC)[C@@H](C)C(=O)N[C@@H](Cc1ccccc1)c1nccs1)OC)N(C)C(=O)[C@@H](NC(=O)[C@H](C(C)C)N(C)C)C(C)C | 14% | x | x | x | x | x
CC(C)N(CCCCOCC(=O)NS(C)(=O)=O)c1cnc(-c2ccccc2)c(-c2ccccc2)n1 | -8%[57.5 µM] | x | x | x | x | -8%
COC(=O)CCSCc1ccc(-c2onc(C)c2NC(=O)OC(C)c2ccccc2Cl)cc1 (stereo unspecified) | 3%[57.5 µM] | x | x | x | x | -11%
O=C1CCCC2=C1C(c1[nH]ncc1Br)N=C(Nc1nc3ccccc3o1)N2 (stereo unspecified) | 2% | x | x | x | x | x
O=C(CN1C(=O)N/C(=C\c2cccn2-c2cccc(C(=O)O)c2)C1=O)Nc1cccc(F)c1 | 1%[57.5 µM] | x | x | x | x | x
Cc1cc(Nc2cccc(Cl)c2)nc2ccc(NC(=O)c3cccnc3)cc12 | u | i | -9% | i | i | u
CC(C)=CCC(O)/C(C)=C/CO[C@@H]1O[C@H](CO)[C@@H](O)[C@H](O)[C@H]1O (stereo partly specified) | 3%[29.8 µM] | x | x | x | x | 6%[53.3 µM]
NC(=O)[C@H](Cc1ccccc1)NC(=O)[C@H](CCCN=C(N)N)NC(=O)C12CC3CC(CC(C3)C1)C2 | 16%[12.6 µM] | x | x | x | x | 5%[13.5 µM]
COc1ncc(-c2ccc3c(Nc4cc(Oc5cc(F)cc(F)c5)cc(C(=O)O)c4)c(S(=O)(=O)NC4CC4)cnc3c2)c(OC)n1 | 11µM*! | x | x | x | x | -1%
CC(C)(O)C1CC=C(C(=O)OCC2OC(Oc3c(O)cc(C(=O)O)cc3O)C(O)C(O)C2O)CC1 (stereo unspecified) | -8%[29.8 µM] | x | x | x | x | -1%[53.3 µM]
CCS(=O)(=O)N1CCc2cc(C(=O)Nc3ccc(Br)cc3F)ccc21 | 89µM* | i | 0% | i | i | -6%
O[C@@H](COc1cccc2ncccc12)CN1CCN(C2c3ccccc3[C@@H]3[C@H](c4ccccc42)C3(F)F)CC1 (stereo partly specified) | 79µM*! | x | x | x | i | -13%
Cc1cc(=O)oc2cc(O)ccc12 | 5% | x | x | x | 28µM* | 4%[53.3 µM]
C[C@@H]1O[C@@H](O[C@H]2[C@@H]3C=CO[C@@H](O[C@@H]4O[C@H](CO)[C@@H](O)[C@H](O)[C@H]4O)[C@@H]3[C@@]3(CO)O[C@@H]23)[C@H](O)[C@H](OC(=O)/C=C/c2ccc(O)c(O)c2)[C@H]1O | 1%[12.6 µM] | x | x | x | x | -1%[20.6 µM]
Cc1ccc(Cl)cc1NC(=O)c1cnc(N2CCCCC2)c2ccccc12 | 89µM* | i | 5% | i | i | -19%
CN1CCN(C(=O)c2cnn(-c3cccc(F)c3)c2C2CCN(C(=O)OC(C)(C)C)CC2)CC1 | 12% | i | 0% | i | i | 3%
COc1ccc(NC(=O)Cn2c(=O)oc3ccccc32)cc1 | 89µM* | i | 0% | i | i | 12%
SMILES | NTMT1 inhibitor | PTAP-TSG101 blk | GALK inhibitor | B2AR arrestin ag | GALC G270D act | FH mod
COC(=O)c1c(SC)nc2ccccc2c1OCc1ccc(C)cc1C | -2% | i | 1% | i | i | 35µM*
Cc1ccc(Nc2c(-c3ccsc3)nc3cccc(C)n23)cc1 | -11% | i | 2% | i | i | -18%
COC1=CC(=O)O[C@@H](CCc2ccccc2)[C@@H]1O | -2%[57.5 µM] | x | x | x | x | 7%
O=C1OC2(c3ccccc31)c1cc(I)c(O)c(I)c1Oc1c2cc(I)c(O)c1I | 1µM* | x | x | x | i | u
O=C1C(c2c(O)[nH]c3ccccc23)=Nc2ccccc21 | -13% | x | x | x | x | 0%[53.3 µM]
COCCCn1c(=N)c(C(=O)NC2CCCC2)cc2c(=O)n3cccc(C)c3nc21 | u | i | 0% | i | 25µM* | 2%
COC1CC(C(=O)c2ccc3c(N)ncc(-c4ccc(-c5cnn(C)c5)cc4)c3n2)C1 (stereo unspecified) | 1% | x | x | x | x | x
Cc1ccc(OCCn2c(CCNC(=O)CCN3CCCCC3)nc3ccccc32)cc1 | 0%[57.5 µM] | x | x | x | x | x
CCOC(=O)c1oc2c(c1C)-c1nn(Cc3ccc(Cl)cc3)cc1CC2 | -14% | i | 0% | i | i | 32µM*[activator]
Cc1ccn2c(Nc3ccc4c(c3)OCCO4)c(-c3cccs3)nc2c1 | 13µM* | i | -8% | i | i | -14%
COc1cc2c(NC3CCN(C4CCCCC4)CC3)nc(N3CCCN(C(C)C)CC3)nc2cc1OCCCN1CCCCC1 | 20µM* | x | x | x | x | x
CC(C)c1ccc(NC(=O)N2CCN(c3ccc(Cl)c(Cl)c3)CC2)cc1 | 6% | i | 11% | i | i | -21%
COC(=O)C1=CO[C@@H](O[C@@H]2O[C@H](CO)[C@@H](O)[C@H](O)[C@H]2O)[C@@H]2C(CO)=CC[C@]12O | 9%[29.8 µM] | x | x | x | x | 8%[53.3 µM]
C[S+](=O)([O-])c1ccc(C(=O)OCC(=O)N2CCNC(=O)C2)cc1[N+](=O)[O-] | 6% | x | x | x | x | x
Cc1cccc(N2CCN(c3ccc(C(=O)O)cc3NC(=O)c3cccc(Cl)c3)CC2C)c1 (stereo unspecified) | 79µM* | i | 0% | i | i | -25%
COc1cc(/C=C(\C#N)c2nc3ccccc3[nH]2)ccc1OCc1ccccc1F | 3% | i | 0% | i | i | -3%
Cn1ccc(NC(=O)c2cc(Oc3ccc(C(=O)N4CCC4)c(F)c3)c3c(c2)OC(C)(C)C3)n1 | 14%[57.5 µM] | x | x | x | x | 2%
Cc1ccc(-c2cc(C(=O)Nc3ccc(Cl)cc3)c3ccccc3n2)cc1C | 10% | x | x | x | x | x
Cc1ccc(NC(=O)c2cccn2-c2nnc(N3CCCCC3)s2)cc1Cl | 79µM* | i | -1% | i | i | -18%
COc1ccc(C(=O)Nc2noc3ccccc23)cc1 | 11µM* | i | 7% | i | i | -6%
CO[C@H]1C=CC=C(C)C(=O)NC2=CC(=O)C(NCCN(C)C)=C(C[C@@H](C)C[C@H](OC)[C@@H](O)[C@@H](C)C=C(C)[C@@H]1OC(N)=O)C2=O | 27µM* | x | x | x | x | -18%[53.3 µM]
COc1cccc(C(=O)c2c(N)c(-c3nc(-c4ccccc4)cs3)c3ccccn23)c1 | 6% | i | 8% | i | i | 17%
COC(=O)c1c(NC(=O)CCCOc2cccc(C)c2)sc2c1C(C(=O)OC)CC2 (stereo unspecified) | 14µM* | i | -4% | i | i | -14%

From PubChem
